Screening data from PubChem BioAssay.
BAZ2B inh = inhibitors of human BAZ2B bromodomain | actives 4.4% (n = 360,000) | AlphaScreen BAZ2B-H3K14Ac peptide displacement | Potency, µM (top dose mostly 114 µM), without a hit: at the highest dose activity change, negative = inhibition, hits mostly inhibitors | Q9UIF8; also: % is scaled to controls: 0 for no effect and ±100 for the full control effect; nearly all actives have a fitted effect of over 60% in size
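Complex of BAZ2B and biotin-H3K14Ac (50 nM apiece) forms over 30 min at RT, then faces library compounds up to 110 uM for another 30 min; AlphaScreen beads added, 20 min dark incubation, luminescence read.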
HP1b chromo inh = inhibitors of HP1-beta chromodomain binding to methylated histone tails; Potency, µM (top dose mostly 114 µM), for inactives: at the highest dose activity change, negative = inhibition, most hits filed as inhibitors; actives 0.56% (n = 390,000); AlphaScreen HP1-beta / biotin-H3K9me3 peptide binding; P83916; also: nearly all actives have a fitted effect of over 70% in size
Target sequence (P83916 whole entry, looked up): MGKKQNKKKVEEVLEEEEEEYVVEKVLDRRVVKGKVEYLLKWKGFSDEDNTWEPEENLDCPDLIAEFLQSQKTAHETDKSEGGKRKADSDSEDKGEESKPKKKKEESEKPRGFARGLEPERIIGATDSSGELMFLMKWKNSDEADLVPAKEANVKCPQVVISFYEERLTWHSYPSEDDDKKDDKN
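Compound inhibition of the preformed complex between 50 nM HP1-beta and 50 nM biotinylated H3K9me3 peptide was read by AlphaScreen. Buffer was PBS pH 7.4 with 0.01% Tween-20. Incubations ran 30 min at room temperature, with 10 ug/mL donor/acceptor beads.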
Sfp PPTase inh = inhibitors of Bacillus subtilis Sfp phosphopantetheinyl transferase; Potency, µM, without a hit: largest response in the series, negative = inhibition, actives largely listed as inhibitors; Q9F4F7; AID 1490; actives 3.5% (n = 310,000); Biochemical Sfp PPTase activity, qHTS;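 also: the enzyme is Sfp with the accession as filed and its product quenches rhodamine fluorescence; 0% = enzyme reaction without inhibitor and -100% = no enzyme wells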
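Compounds were incubated with enzyme (final 15 nM) for 15 min at room temperature before substrate addition started the reaction. Fluorescence at 525 nm excitation, 598 nm emission was recorded immediately and after 30 minutes.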
G9a inh = inhibitors of human histone lysine methyltransferase G9a | Q96KQ7 | G9a H3K9 monomethylation, AlphaScreen, 2 h | Potency, µM (series often up to 102 µM), inactives show at the top dose activity, negative = inhibition, actives largely listed as inhibitors | actives 8.8% (n = 350,000) | AID 504332; also: % is scaled to controls: 0 for no effect and ±100 for the full control effect; nearly all actives have a fitted effect of over 75% in size
Target sequence (Q96KQ7 913-1193 limits assumed): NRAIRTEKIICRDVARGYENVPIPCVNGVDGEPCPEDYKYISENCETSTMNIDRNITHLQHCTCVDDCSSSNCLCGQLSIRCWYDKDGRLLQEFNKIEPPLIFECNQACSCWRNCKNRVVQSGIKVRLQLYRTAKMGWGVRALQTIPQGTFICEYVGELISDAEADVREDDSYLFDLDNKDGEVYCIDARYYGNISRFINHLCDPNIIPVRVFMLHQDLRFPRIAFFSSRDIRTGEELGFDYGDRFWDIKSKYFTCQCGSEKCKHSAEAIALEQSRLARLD
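AlphaScreen read-out: biotin-H3K9 peptide (500 nM) methylation by 20 nM enzyme with 20 uM SAM, 2 h at room temperature after 15 min compound preincubation; anti-monomethyl H3K9 antibody plus donor/acceptor beads, 10 min dark.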
JMJD2A Tudor = blocks the human JMJD2A Tudor domain; AlphaScreen JMJD2A-Tudor / H3K4me3 peptide binding; Potency, µM (highest dose often 114 µM), for the others: at the top dose activity change, negative = inhibition, usual class: inhibitors; actives 4.4% (n = 390,000); AID 504339; also: % is scaled to controls: 0 for no effect and ±100 for the full control effect; nearly all actives have a fitted effect of over 50% in size
PLK1 PBD inh = PLK1 (human) polo-box domain binding inhibition; Plk1 PBD binding of FITC phosphopeptide, fluorescence polarization; actives 2.8% (n = 360,000); AID 720504; Potency, µM, for inactives: max response, negative = inhibition, usual class: inhibitors; P53350; also: series mostly up to about 57 µM; % is scaled to controls: 0 for no effect and ±100 for the full control effect; nearly all actives have a fitted effect of over 65% in size
An asterisk follows results filed as active; [ ] = another dose, or the depositor's remark. An excerpt weighted towards active compounds, which were near 12% of everything screened. Calls follow the shape of the dose curve; as a rule, active = well fitted curve in the direction sought with a large enough effect; inconclusive = small, poorly fitted or top-dose-only effect, or another doubt; inactive = no such curve, though single readings can be large; an effect the other way counts as inactive or inconclusive. Potency is read from the fitted curve at half-maximal effect.

C=C1C(=O)OC2C1CC/C(C)=C/CCC1(C)OC21 (stereo not given) was read as Sfp PPTase inh -13.5%.
Screening COc1cccc(C2CC(=O)Nc3c2c(=O)n(C)c2nc4ccccc4n32)c1OC (stereo not given) returned BAZ2B inh -9.0%, HP1b chromo inh 19.5%, G9a inh -6.2%[59 µM] and JMJD2A Tudor -9.0%.
c1ccc(CSc2nnc(NC3CCCCC3)s2)cc1 was read as PLK1 PBD inh -14.6%.
`NC(=O)c1ccc(NC(=O)CSc2nc3ccccc3c(=O)n2CCCN2CCOCC2)cc1` gave BAZ2B inh 4.0%, HP1b chromo inh 56.0%, G9a inh 16.3%[12.7 µM], JMJD2A Tudor 0.0% and PLK1 PBD inh 1.9%.
Screening O=C(CSc1ncn(-c2ccccc2)n1)Nc1nncs1 returned BAZ2B inh -8.7%, HP1b chromo inh 35.5%, Sfp PPTase inh -0.3%, G9a inh inconclusive, JMJD2A Tudor -0.7% and PLK1 PBD inh -5.1%.
Screening COc1cc2c(cc1OC)CN(Cc1cc(=O)oc3c(C)c(C)ccc13)CC2 returned BAZ2B inh -24.7%, HP1b chromo inh 22.2%, Sfp PPTase inh 0.6%, G9a inh 25.1µM*, JMJD2A Tudor -30.1% and PLK1 PBD inh -12.5%.
`O=C(Nc1nnc(C2=COCCO2)o1)c1cccc([N+](=O)[O-])c1` gave BAZ2B inh 79.4µM*, HP1b chromo inh 27.0%, Sfp PPTase inh 7.0%, G9a inh -20.9%, JMJD2A Tudor -14.6% and PLK1 PBD inh -12.9%.
For C#CCOCCOCCOCCNc1nc(N2CCN(C(=O)[C@H]([C@@H](C)O)n3cc(CCCCN)nn3)CC2)nc(N2CCN(C(=O)[C@H](Cc3ccc(O)cc3)n3cc(CCO)nn3)CC2)n1 the results were BAZ2B inh inconclusive, HP1b chromo inh 43.0%, Sfp PPTase inh inconclusive, G9a inh 50.1µM*, JMJD2A Tudor inconclusive and PLK1 PBD inh -22.0%.
For CCN(CC)CCNC(=O)c1ccc(NC(=O)c2cccc(S(=O)(=O)N3CCc4ccccc43)c2)cc1 the results were BAZ2B inh -12.7%, HP1b chromo inh inconclusive, G9a inh 31.6µM*, JMJD2A Tudor inconclusive and PLK1 PBD inh -4.2%.
Screening Cc1cccc(NCc2ccc(N(C)C)cc2)n1 returned BAZ2B inh 39.8µM*, HP1b chromo inh inconclusive, Sfp PPTase inh 4.4%, G9a inh 50.1µM*, JMJD2A Tudor 50.1µM* and PLK1 PBD inh 1.8%.
CN(C)c1cccc(N=C2C=C(N3CCOCC3)CC(C)(C)C2)c1 was read as BAZ2B inh -2.9%, HP1b chromo inh -11.4%, Sfp PPTase inh 23.7%, G9a inh 3.16µM*, JMJD2A Tudor 50.1µM* and PLK1 PBD inh -26.0%.
`CCOc1cccc2sc(N(Cc3cccnc3)C(=O)c3ccco3)nc12` gave BAZ2B inh -0.8%, HP1b chromo inh 16.9%, G9a inh 11.2%[59 µM] and JMJD2A Tudor 1.0%.
Cc1[nH]n(-c2ccccc2)c(=O)c1/C=N/NC(=O)c1cccc([N+](=O)[O-])c1 was read as BAZ2B inh -3.5%, HP1b chromo inh 36.4%, Sfp PPTase inh 10.5%, G9a inh 30.8%[2.33 µM], JMJD2A Tudor -20.8% and PLK1 PBD inh -3.5%.
Screening CCN(C(=O)Cn1nc(Cc2cccnc2)c2ccccc2c1=O)c1ccccc1F returned BAZ2B inh -1.6%, HP1b chromo inh 45.7%, G9a inh -21.3%[59 µM] and JMJD2A Tudor -17.9%.
`C=C1C(CCl)(CCl)C2(Cl)C(Cl)C(Cl)C1(Cl)C2(Cl)Cl` (stereo not given) gave Sfp PPTase inh -18.3% and G9a inh inconclusive.
For CC1(C)CC2CC(C)(CN2C(=O)COC(=O)c2cccc([N+](=O)[O-])c2)C1 (stereo not given) the results were HP1b chromo inh 24.4%, JMJD2A Tudor -2.8% and PLK1 PBD inh 0.6%.
`O=C(NC(=S)N1CCOCC1)c1ccc([N+](=O)[O-])cc1` gave BAZ2B inh inconclusive, HP1b chromo inh 43.6%, Sfp PPTase inh -11.6%, G9a inh 8.91µM*, JMJD2A Tudor -5.5% and PLK1 PBD inh -13.3%.
For Cc1nc(SCC(=O)Nc2ccc(Cl)cc2[N+](=O)[O-])nc(C)c1C the results were BAZ2B inh 44.7µM*, HP1b chromo inh inconclusive, Sfp PPTase inh -62.9%, G9a inh 11.2µM*, JMJD2A Tudor inconclusive and PLK1 PBD inh inconclusive.
O=C(Cc1cccs1)Nc1ccc(S(=O)(=O)N2CCCCC2)cc1 was read as BAZ2B inh 54.6%, HP1b chromo inh -5.7%, Sfp PPTase inh -2.1%, G9a inh 8.91µM*, JMJD2A Tudor inconclusive and PLK1 PBD inh -13.1%.
For CC(=O)Nc1ccc(S(=O)(=O)N2CCN(C(=O)Cc3ccccc3)CC2)cc1 the results were BAZ2B inh -4.4%, HP1b chromo inh -15.3%, Sfp PPTase inh 13.0%, G9a inh -4.0%[59 µM], JMJD2A Tudor inconclusive and PLK1 PBD inh 26.7µM*.
For CS(=O)(=O)c1ccc(Cl)c(NC(=O)COC(=O)Cc2c[nH]c3ccccc23)c1 the results were BAZ2B inh -2.2%, HP1b chromo inh 11.0%, G9a inh -5.7%, JMJD2A Tudor -17.7% and PLK1 PBD inh 2.4%.
Screening CCCCCCC(=O)Nc1nc(C)c(-c2csc(Nc3ccccc3OC)n2)s1 returned BAZ2B inh inconclusive, HP1b chromo inh -22.7%, Sfp PPTase inh inconclusive, G9a inh 4.6%[59 µM], JMJD2A Tudor inconclusive and PLK1 PBD inh -6.4%.
For Cc1cc(C(=O)NP(=O)(N2CCOCC2)N2CCOCC2)c(C)n1-c1ccc(Br)cc1 the results were BAZ2B inh inconclusive, HP1b chromo inh -1.3%, Sfp PPTase inh 6.6%, G9a inh 50.1µM*, JMJD2A Tudor -28.7% and PLK1 PBD inh -7.8%.
For O=[N+]([O-])c1ccc(Cl)cc1Sc1nc2ccccc2o1 the results were BAZ2B inh 14.1µM*, HP1b chromo inh 12.6µM*, Sfp PPTase inh -5.0%, G9a inh inconclusive, JMJD2A Tudor 44.7µM* and PLK1 PBD inh -19.8%.
For Cc1cccc(N(C)C(CNS(=O)(=O)c2ccccc2)c2ccccc2)c1 (stereo not given) the results were BAZ2B inh -22.6%, HP1b chromo inh 5.6%, G9a inh 1.1%[59 µM] and JMJD2A Tudor -33.9%.
COc1ccccc1-c1ccc(/C=C2\C=CC(=O)O2)o1 was read as BAZ2B inh 50.1µM*, HP1b chromo inh -26.8%, Sfp PPTase inh inconclusive, G9a inh inconclusive, JMJD2A Tudor inconclusive and PLK1 PBD inh 16.4%.
For CCOc1ccc(-c2nc(SCC(=O)c3ccccc3)n[nH]2)cc1 the results were BAZ2B inh -14.5%, HP1b chromo inh 19.9%, G9a inh 14.1µM* and JMJD2A Tudor 25.1µM*.
Cc1ccc(/C(O)=C2\C(=O)C(=O)N(c3cc(C)on3)C2c2cccc(Cl)c2)cc1 (stereo not given) was read as BAZ2B inh -5.1%, HP1b chromo inh 29.7%, Sfp PPTase inh 23.5%, G9a inh 44.7µM*, JMJD2A Tudor -15.9% and PLK1 PBD inh -12.7%.
For CCN(CC)c1ccc(NC(=O)CSc2n[nH]c(-c3ccco3)n2)cc1 the results were BAZ2B inh 39.8µM*, HP1b chromo inh -34.9%, G9a inh 4.47µM*, JMJD2A Tudor inconclusive and PLK1 PBD inh -0.4%.
Clc1ccc2[nH]c3c(c2c1)CCc1cn[nH]c1-3 was read as BAZ2B inh inconclusive, HP1b chromo inh inconclusive, Sfp PPTase inh 12.7%, G9a inh 35.5µM*, JMJD2A Tudor 79.4µM* and PLK1 PBD inh -14.1%.
